# Source: the supplement of paper PMC4166925
# ± gives the standard deviation of the averaged measurements. The full ranking holds about 33,000 sequences; the median of “E-score (dimensionless, -0.5 to 0.5)” is about -0.046, and the highest 2% start at about 0.36. The full list was thinned out, with the highest values kept by preference.
# Test system: T1, SpTbr T-box DNA-binding domain (GST fusion)
# T1 sequence: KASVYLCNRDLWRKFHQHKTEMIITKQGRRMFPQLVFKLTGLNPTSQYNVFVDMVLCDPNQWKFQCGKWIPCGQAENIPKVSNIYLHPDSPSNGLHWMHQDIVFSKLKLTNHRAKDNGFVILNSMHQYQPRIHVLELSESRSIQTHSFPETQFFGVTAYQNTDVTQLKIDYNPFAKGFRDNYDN
# Assay: PBM E-score of 8-mer (E-score (dimensionless, -0.5 to 0.5)); Tbr is Tbrain of the sea star Patiria miniata (Pm) or the sea urchin Strongylocentrotus purpuratus (Sp); higher = stronger binding preference
# Settings: the construct has about 5 more residues each side
# Protocol: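 Universal protein-binding microarray (Agilent AMADID 016060, 60-bp probes with a 35-bp variable region) incubated with 200 nM GST-fused Strongylocentrotus purpuratus Tbr T-box DNA-binding domain (residues 362-554) in PBS pH 7.5. Scored for every ungapped 8-mer (given with its reverse complement) as E-score (range -0.5 to 0.5; >0.45 counts as bound) and Z-score of median probe intensity. Two replicate arrays (datasets 1 and 2).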
# 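Further: protein at 200 nM in PBS on universal double-stranded arrays.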
row,Sequence,PBM E-score of 8-mer
1,ACCACACT,0.328 ± 0.0063
2,GTGGCAAA,0.309 ± 0.024
3,AGAGCCAG,0.0237 ± 0.035
4,GAATTTCA,0.056 ± 0.018
5,GACGCGAA,0.138 ± 0.006
6,ACCATAGC,0.0118 ± 0.017
7,TATTGCCA,0.0232 ± 0.0082
8,GCGAACGA,0.283 ± 0.035
9,CGCATAGA,-0.0202 ± 0.12
10,ACTCGCGC,0.298 ± 0.038
11,AGGTGGTC,-0.117 ± 0.11
12,AGTTCACA,0.442 ± 0.013
13,TCTTCACA,0.395 ± 0.015
14,GCTTCAAA,0.0158 ± 0.019
15,AGGAGGTA,-0.0388 ± 0.051
16,AGGCTAAT,-0.255 ± 0.1
17,CCGTGAGA,0.143 ± 0.015
18,GGCTCACA,0.161 ± 0.053
19,GCGTGAAA,0.4597 ± 0.0039
20,ACTGTGAG,0.269 ± 0.031
21,GTTCCTCA,-0.0698 ± 0.064
22,ATCTATGC,-0.197 ± 0.03
23,GAGTGACA,0.343 ± 0.033
24,CGAAAACG,0.0298 ± 0.05
25,TGCACCCA,-0.00634 ± 0.056

row,Sequence,PBM E-score of 8-mer
1,GAACTTCA,-0.0825 ± 0.021
2,AGTGTTCC,0.0182 ± 0.013
3,AAGACCTT,-0.259 ± 0.0063
4,AGCTAACG,0.236 ± 0.016
5,CTGTCACA,0.358 ± 0.01
6,CGTGAACC,0.353 ± 0.018
7,CCCGATAA,0.0927 ± 0.11
8,CCGGTGTC,0.18 ± 0.047
9,GCCGACCC,-0.201 ± 0.12
10,GATGCGAC,0.216 ± 0.022
11,ACCGTCAT,0.0989 ± 0.0085
12,AAGGAGAG,-0.168 ± 0.0067
13,AACACCCC,0.39126 ± 9.9e-05
14,CGATCCGA,-0.0614 ± 0.036
15,CTTGTCAC,0.39 ± 0.013
16,AGGCCATA,-0.0266 ± 0.0079
17,CACACCGC,0.332 ± 0.037
18,GGTGACAA,0.459 ± 0.011
19,TAACTACA,0.0924 ± 0.085
20,ACTGGCCA,0.0049 ± 0.016
21,GTGTGTCA,0.346 ± 0.0092
22,CCAATTTC,0.0768 ± 0.033
23,AAGTGTGT,0.331 ± 0.0059
24,GGGGGTCA,0.0604 ± 0.0046
25,CATATCGA,-0.154 ± 0.056

row,Sequence,PBM E-score of 8-mer
1,AAAGGTGA,0.316 ± 0.0022
2,GCGAATAC,0.228 ± 0.018
3,TGTCAAAA,0.289 ± 0.021
4,AGACACCA,0.251 ± 0.032
5,ACCTGCCT,0.00297 ± 0.084
6,ATCACAGA,0.102 ± 0.074
7,CGCAATTC,0.169 ± 0.0051
8,AACACCAG,0.317 ± 0.028
9,AGTTGTCA,0.393 ± 0.016
10,GGTTGACA,0.382 ± 0.017
11,AACCTGCG,0.0936 ± 0.029
12,AGATGTTC,0.0355 ± 0.018
13,ATTTACCG,-0.131 ± 0.054
14,ATCGCTCG,-0.0361 ± 0.046
15,GCATGTCC,-0.0875 ± 0.095
16,ATGTCACA,0.3087 ± 0.00058
17,CATCGACA,0.222 ± 0.013
18,CGTCAACA,0.356 ± 0.0058
19,AGTTGCGC,0.13 ± 0.063
20,ATTCGCGA,0.392 ± 0.02
21,GACCTTGA,-0.145 ± 0.019
22,GGTGTAAC,0.349 ± 0.014
23,CCGCGCGA,0.203 ± 0.03
24,CGCACAGC,0.122 ± 0.012
25,ACTGTCAC,0.35403 ± 0.00029

row,Sequence,PBM E-score of 8-mer
1,CTACTTGA,0.0916 ± 0.062
2,CGCCCAGA,0.0494 ± 0.0041
3,CTCGGCCC,-0.0368 ± 0.041
4,AGCGTGAA,0.413 ± 0.018
5,TACCCGGA,-0.128 ± 0.15
6,AAGGTGAA,0.187 ± 0.0077
7,AGAGTGTC,0.359 ± 0.0099
8,AGGTCGAC,-0.00677 ± 0.036
9,GCTTCGCA,0.358 ± 0.017
10,AGTCGCAA,0.132 ± 0.0059
11,AGGCGGTG,-0.0537 ± 0.076
12,CCTGTCAA,0.328 ± 0.025
13,AGACACCG,0.0814 ± 0.026
14,ACGCGAAG,0.185 ± 0.027
15,ATCTCAAC,0.00654 ± 0.026
16,AGCTAACA,0.233 ± 0.022
17,TGAGATAA,0.0687 ± 0.09
18,CACTGAGC,0.00197 ± 0.0073
19,GCACGCCA,0.0542 ± 0.013
20,CAGACTCA,-0.0949 ± 0.051
21,GGTTGTCA,0.338 ± 0.0013
22,AATGTCAT,-0.162 ± 0.031
23,AACGCCTA,0.298 ± 0.038
24,ACCGAGGA,-0.0878 ± 0.039
25,ACGTGAAC,0.126 ± 0.031

row,Sequence,PBM E-score of 8-mer
1,GTGTCAAA,0.444 ± 0.0081
2,ATGTTTTG,0.00867 ± 0.052
3,AAGTGACA,0.427 ± 0.013
4,CATCCTGG,-0.0597 ± 0.01
5,CACCTGCC,0.3954 ± 0.00044
6,GCGAGAAC,0.393 ± 0.0087
7,GCGAGAGA,0.203 ± 0.061
8,ACGGTGCG,0.298 ± 0.024
9,TCCGCGAA,0.2876 ± 0.00083
10,GGTCGCAC,0.365 ± 0.046
11,GGCCGTAC,-0.249 ± 0.0084
12,AGGTGGGG,0.238 ± 0.056
13,GCACCCTA,0.118 ± 0.032
14,ATGTGTTG,0.381 ± 0.014
15,CACTGGCG,0.162 ± 0.084
16,AGGTGAGA,0.4826 ± 0.0046
17,CACCTGTC,0.431 ± 0.019
18,CCATGGAG,-0.231 ± 0.015
19,AGGGTGAT,0.123 ± 0.024
20,AACTTCAG,-0.23 ± 0.022
21,ACAAGTGA,0.243 ± 0.07
22,AGACAGCG,-0.00288 ± 0.048
23,ATGTGAGA,0.414 ± 0.018
24,ACTCACGG,0.061 ± 0.057
25,CTCACTGC,0.0922 ± 0.076

row,Sequence,PBM E-score of 8-mer
1,CGCTAATA,0.135 ± 0.092
2,CACAGTTA,0.147 ± 0.022
3,ATTAGCAG,0.0716 ± 0.046
4,CCGGGATC,-0.0846 ± 0.051
5,CGTGTGTC,0.172 ± 0.058
6,ACTGCCTA,-0.14 ± 0.028
7,CTCAGCAC,0.171 ± 0.0069
8,AAGTGTCT,0.292 ± 0.033
9,AGTTAGAT,-0.191 ± 0.0088
10,CCGGATCG,-0.114 ± 0.033
11,ATTCACTG,0.0169 ± 0.045
12,CGCTCACA,0.263 ± 0.015
13,CAGCGCAG,-0.14 ± 0.069
14,AAGAGGTC,-0.128 ± 0.01
15,CACAAGTC,0.166 ± 0.039
16,AAATGTGT,0.435 ± 0.0081
17,CGTGTGAA,0.4643 ± 0.0031
18,CATCACAC,0.451 ± 0.0075
19,CGGCTTGC,-0.14 ± 0.0054
20,CTGGGACC,-0.174 ± 0.015
21,GCTGATCA,0.179 ± 0.059
22,CAGGTCGC,0.225 ± 0.038
23,CCGATAAA,-0.0119 ± 0.097
24,CCTCACCA,0.197 ± 0.025
25,CAGAGTCG,0.144 ± 0.077

row,Sequence,PBM E-score of 8-mer
1,GCGCGAAC,0.439 ± 0.018
2,AACCTGTC,0.248 ± 0.011
3,GGCAAAAA,0.0671 ± 0.028
4,TTGCGAAA,0.33 ± 0.038
5,ACAAAGGT,0.119 ± 0.0064
6,CGACCTGC,0.177 ± 0.026
7,ACTCGCAC,0.394 ± 0.035
8,AAAGTGGT,0.00031 ± 0.043
9,CAGGTGGC,0.323 ± 0.0069
10,CATGGGCC,-0.352 ± 0.015
11,CACACCCC,0.419 ± 0.025
12,ACGTCCTA,-0.17 ± 0.032
13,AGTGTTGG,0.3684 ± 7.1e-06
14,AACTGGTG,0.188 ± 0.02
15,AGCACCTC,0.4014 ± 0.004
16,ATGTGTGG,0.356 ± 0.007
17,CCACACGG,0.0912 ± 0.023
18,ATGCGGGA,-0.193 ± 0.03
19,AAAGAGAG,-0.0256 ± 0.025
20,GGATTGGA,-0.187 ± 0.026
21,ATCTCACG,0.29 ± 0.012
22,CATTAACA,0.329 ± 0.029
23,CCCACCAC,-0.00552 ± 0.018
